# Where “and” joins values, the source holds several entries; their conditions need not be identical. Equal values may be shown once. The whole screen tested about 5,700 compounds, of which about 85 (1%) were called active. Cut-off read from the data, not from the text of the source: active = p53-positive nuclei above about 36% (passing the limit was not always enough); inactive = the rest. Shown is part of a subset that was picked to be rich in actives. More than one record can exist for a structure, and the calls need not agree.
# Assays:
# [1] = nuclear p53 accumulation, HPV+ cells – imaging, p53-positive nuclei imaging, 24 h, 48 h (AID 1508601); conditions: 24/48 h
# [2] = molecular target: Cellular tumor antigen p53 (Homo sapiens) (UniProt P04637); assay: as above; conditions: 24/48 h, stronger effect = higher value
# [3] = measured here: cell number at 24 h, Library stock concentration: 3.33 mM
# [4] = measured here: cell number at 48 h, Library stock concentration: 3.33 mM
# [5] = Library stock concentration: 3.33 mM
# [6] = measured here: p53 positive nuclei at 24 h, Library stock concentration: 3.33 mM
# [7] = measured here: cell number at 24 h, Library stock concentration: 10 mM
# [8] = measured here: cell number at 48 h, Library stock concentration: 10 mM
# [9] = Library stock concentration: 10 mM
# [10] = measured here: p53 positive nuclei at 24 h, Library stock concentration: 10 mM
# [11] = measured here: cell number at 24 h, concentration not given here
# [12] = measured here: cell number at 48 h, concentration not given here
# [13] = measured here: p53 positive nuclei at 24 h, concentration not given here
# Sequence of Cellular tumor antigen p53 (Homo sapiens) (P04637 whole entry, looked up): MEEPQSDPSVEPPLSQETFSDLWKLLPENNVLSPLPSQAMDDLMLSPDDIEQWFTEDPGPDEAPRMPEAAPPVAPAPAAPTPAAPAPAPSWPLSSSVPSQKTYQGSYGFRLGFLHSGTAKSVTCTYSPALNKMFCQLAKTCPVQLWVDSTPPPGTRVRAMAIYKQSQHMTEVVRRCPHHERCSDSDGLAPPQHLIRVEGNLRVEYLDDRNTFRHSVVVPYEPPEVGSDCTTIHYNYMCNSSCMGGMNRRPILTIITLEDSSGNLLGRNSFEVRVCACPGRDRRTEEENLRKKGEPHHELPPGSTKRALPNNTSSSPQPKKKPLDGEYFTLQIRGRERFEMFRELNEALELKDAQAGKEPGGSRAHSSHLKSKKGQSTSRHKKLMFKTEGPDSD
compound,measurement,setting,value
COc1ccc(F)c(F)c1C(=O)c1cnc(NC2CCN(S(C)(=O)=O)CC2)nc1N,"nuclei count, normalised",[1]; [3],43.7%
same,"nuclei count, normalised",[1]; [4],27.7%
same,"p53-positive nuclei, normalised",[2]; [5],67.1% (active)
same,"p53-positive nuclei, normalised",[2]; [6],73.8%
Cc1cc(OCCCS(C)(=O)=O)cc(C)c1-c1cccc(COc2ccc3c(c2)OCC3CC(=O)O)c1 (stereo not given),"nuclei count, normalised","[1]; measured here: cell number at 24 h, Library stock concentration: 46 uM",101%
same,"nuclei count, normalised","[1]; measured here: cell number at 24 h, Library stock concentration: 278 uM",107%
same,"nuclei count, normalised","[1]; measured here: cell number at 24 h, Library stock concentration: 1.67 mM",104%
same,"nuclei count, normalised",[1]; [3],125%
same,"nuclei count, normalised",[1]; [7],103%
same,"nuclei count, normalised","[1]; measured here: cell number at 48 h, Library stock concentration: 46 uM",105%
same,"nuclei count, normalised","[1]; measured here: cell number at 48 h, Library stock concentration: 278 uM",104%
same,"nuclei count, normalised","[1]; measured here: cell number at 48 h, Library stock concentration: 1.67 mM",104%
same,"nuclei count, normalised",[1]; [4],119%
same,"nuclei count, normalised",[1]; [8],103%
same,"p53-positive nuclei, normalised",[2]; Library stock concentration: 46 uM,-0.0206% (inactive)
same,"p53-positive nuclei, normalised",[2]; Library stock concentration: 278 uM,-0.0568% (inactive)
same,"p53-positive nuclei, normalised",[2]; Library stock concentration: 1.67 mM,-0.0557% (inactive)
same,"p53-positive nuclei, normalised",[2]; [5],-0.149% (inactive)
same,"p53-positive nuclei, normalised",[2]; [9],0.322% (inactive)
same,"p53-positive nuclei, normalised","[2]; measured here: p53 positive nuclei at 24 h, Library stock concentration: 46 uM",-0.152%
same,"p53-positive nuclei, normalised","[2]; measured here: p53 positive nuclei at 24 h, Library stock concentration: 278 uM",0.151%
same,"p53-positive nuclei, normalised","[2]; measured here: p53 positive nuclei at 24 h, Library stock concentration: 1.67 mM",-0.156%
same,"p53-positive nuclei, normalised",[2]; [6],-0.546%
same,"p53-positive nuclei, normalised",[2]; [10],-0.0299%
O=C(O)/C=C/CCCCCCCCC(=O)O,"nuclei count, normalised",[1]; [11],111%
same,"nuclei count, normalised",[1]; [12],107%
same,"p53-positive nuclei, normalised",[2]; concentration not given here,0.0752% (inactive)
same,"p53-positive nuclei, normalised",[2]; [13],0.0107%
C=C1C(=O)OC(CCCCCCCC)C1C(=O)O (stereo not given),"nuclei count, normalised","[1]; measured here: cell number at 24 h, Library stock concentration: 500 nM",115%
same,"nuclei count, normalised","[1]; measured here: cell number at 24 h, Library stock concentration: 1.5 uM",107%
same,"nuclei count, normalised","[1]; measured here: cell number at 24 h, Library stock concentration: 4.6 uM",111%
same,"nuclei count, normalised","[1]; measured here: cell number at 24 h, Library stock concentration: 13.7 uM",112%
same,"nuclei count, normalised","[1]; measured here: cell number at 24 h, Library stock concentration: 41 uM",108%
same,"nuclei count, normalised","[1]; measured here: cell number at 24 h, Library stock concentration: 123 uM",110%
same,"nuclei count, normalised","[1]; measured here: cell number at 24 h, Library stock concentration: 370 uM",116%
same,"nuclei count, normalised","[1]; measured here: cell number at 24 h, Library stock concentration: 1.111 mM",116%
same,"nuclei count, normalised","[1]; measured here: cell number at 24 h, Library stock concentration: 3.333 mM",114%
same,"nuclei count, normalised",[1]; [7],106%
same,"nuclei count, normalised","[1]; measured here: cell number at 48 h, Library stock concentration: 500 nM",112%
same,"nuclei count, normalised","[1]; measured here: cell number at 48 h, Library stock concentration: 1.5 uM",108%
same,"nuclei count, normalised","[1]; measured here: cell number at 48 h, Library stock concentration: 4.6 uM",109%
same,"nuclei count, normalised","[1]; measured here: cell number at 48 h, Library stock concentration: 13.7 uM",110%
same,"nuclei count, normalised","[1]; measured here: cell number at 48 h, Library stock concentration: 41 uM",105%
same,"nuclei count, normalised","[1]; measured here: cell number at 48 h, Library stock concentration: 123 uM",108%
same,"nuclei count, normalised","[1]; measured here: cell number at 48 h, Library stock concentration: 370 uM",116%
same,"nuclei count, normalised","[1]; measured here: cell number at 48 h, Library stock concentration: 1.111 mM",114%
same,"nuclei count, normalised","[1]; measured here: cell number at 48 h, Library stock concentration: 3.333 mM",112%
same,"nuclei count, normalised",[1]; [8],107%
same,"p53-positive nuclei, normalised",[2]; Library stock concentration: 500 nM,0.247% (inactive)
same,"p53-positive nuclei, normalised",[2]; Library stock concentration: 1.5 uM,-0.0382% (inactive)
same,"p53-positive nuclei, normalised",[2]; Library stock concentration: 4.6 uM,-0.0805% (inactive)
same,"p53-positive nuclei, normalised",[2]; Library stock concentration: 13.7 uM,-0.0825% (inactive)
same,"p53-positive nuclei, normalised",[2]; Library stock concentration: 41 uM,0.00899% (inactive)
same,"p53-positive nuclei, normalised",[2]; Library stock concentration: 123 uM,-0.155% (inactive)
same,"p53-positive nuclei, normalised",[2]; Library stock concentration: 370 uM,0.0153% (inactive)
same,"p53-positive nuclei, normalised",[2]; Library stock concentration: 1.111 mM,-0.0515% (inactive)
same,"p53-positive nuclei, normalised",[2]; Library stock concentration: 3.333 mM,0.104% (inactive)
same,"p53-positive nuclei, normalised",[2]; [9],0.0835% (inactive)
same,"p53-positive nuclei, normalised","[2]; measured here: p53 positive nuclei at 24 h, Library stock concentration: 500 nM",-0.115%
same,"p53-positive nuclei, normalised","[2]; measured here: p53 positive nuclei at 24 h, Library stock concentration: 1.5 uM",0.12%
same,"p53-positive nuclei, normalised","[2]; measured here: p53 positive nuclei at 24 h, Library stock concentration: 4.6 uM",-0.0584%
same,"p53-positive nuclei, normalised","[2]; measured here: p53 positive nuclei at 24 h, Library stock concentration: 13.7 uM",-0.0585%
same,"p53-positive nuclei, normalised","[2]; measured here: p53 positive nuclei at 24 h, Library stock concentration: 41 uM",0.0028%
same,"p53-positive nuclei, normalised","[2]; measured here: p53 positive nuclei at 24 h, Library stock concentration: 123 uM",-0.115%
same,"p53-positive nuclei, normalised","[2]; measured here: p53 positive nuclei at 24 h, Library stock concentration: 370 uM",-0.0115%
same,"p53-positive nuclei, normalised","[2]; measured here: p53 positive nuclei at 24 h, Library stock concentration: 1.111 mM",0.0471%
same,"p53-positive nuclei, normalised","[2]; measured here: p53 positive nuclei at 24 h, Library stock concentration: 3.333 mM",0.103%
same,"p53-positive nuclei, normalised",[2]; [10],-0.112%
Cc1ccc(NC(=O)CCCCCC(=O)Nc2ccccc2N)cc1,"nuclei count, normalised",[1]; [11],111%
same,"nuclei count, normalised",[1]; [12],104%
same,"p53-positive nuclei, normalised",[2]; concentration not given here,-0.139% (inactive)
same,"p53-positive nuclei, normalised",[2]; [13],-0.0721%
O=C(CCCCCCC(=O)Nc1ccccc1)NO,"nuclei count, normalised","[1]; measured here: cell number at 24 h, Library stock concentration: 80 uM",112%
same,"nuclei count, normalised","[1]; measured here: cell number at 24 h, Library stock concentration: 400 uM",108% and 112%
same,"nuclei count, normalised","[1]; measured here: cell number at 24 h, Library stock concentration: 2 mM",91.7% and 119%
same,"nuclei count, normalised",[1]; [3],78.1%
same,"nuclei count, normalised",[1]; [7],48.6% and 60.7%
same,"nuclei count, normalised",[1]; [11],97.6%
same,"nuclei count, normalised","[1]; measured here: cell number at 48 h, Library stock concentration: 80 uM",108% and 95.5%
same,"nuclei count, normalised","[1]; measured here: cell number at 48 h, Library stock concentration: 400 uM",95.7% and 94.9%
same,"nuclei count, normalised","[1]; measured here: cell number at 48 h, Library stock concentration: 2 mM",94.4% and 101%
same,"nuclei count, normalised",[1]; [4],74.5%
same,"nuclei count, normalised",[1]; [8],30.2% and 39.7%
same,"nuclei count, normalised",[1]; [12],95.7%
same,"p53-positive nuclei, normalised",[2]; Library stock concentration: 80 uM,0.114% (inactive) and -0.578% (inactive)
same,"p53-positive nuclei, normalised",[2]; Library stock concentration: 400 uM,-0.0686% (inactive) and -0.456% (inactive)
same,"p53-positive nuclei, normalised",[2]; Library stock concentration: 2 mM,1.4% (inactive) and -0.595% (inactive)
same,"p53-positive nuclei, normalised",[2]; [5],4.65% (inactive)
same,"p53-positive nuclei, normalised",[2]; [9],53.5% (active) and 27.2% (inactive)
same,"p53-positive nuclei, normalised",[2]; concentration not given here,0.0822% (inactive)
same,"p53-positive nuclei, normalised","[2]; measured here: p53 positive nuclei at 24 h, Library stock concentration: 80 uM",0.178% and -0.162%
same,"p53-positive nuclei, normalised","[2]; measured here: p53 positive nuclei at 24 h, Library stock concentration: 400 uM",-0.0144% and -0.0685%
same,"p53-positive nuclei, normalised","[2]; measured here: p53 positive nuclei at 24 h, Library stock concentration: 2 mM",2.42% and 0.0577%
same,"p53-positive nuclei, normalised",[2]; [6],8.5%
same,"p53-positive nuclei, normalised",[2]; [10],65.2% and 32.1%
same,"p53-positive nuclei, normalised",[2]; [13],0.00812%
Nc1ccccc1NC(=O)CCCCCCC(=O)Nc1ccccc1,"nuclei count, normalised",[1]; [11],102%
same,"nuclei count, normalised",[1]; [12],99.7%
same,"p53-positive nuclei, normalised",[2]; concentration not given here,-0.185% (inactive)
same,"p53-positive nuclei, normalised",[2]; [13],-0.135%

# — PubChem BioAssay AID1508601 (ICCB-Longwood Screening Facility, Harvard Medical School, 2020)
